Data published in PubChem BioAssay AID1347422 (Sanford-Burnham Center for Chemical Genomics, 2020).
The full ranking holds about 1,000 compounds; the median of “thermal shift dTm” is about 0.19, and the highest 2% start at about 1.7. The sample as a whole holds a higher share of the highest values than the screen did. Activity calls are given as the source filed them.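 Rule for the calls: active = mean rise in melting temperature of at least 1 degC over same-plate control wells; inactive = below that, where a call was filed.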

Target: Sulfhydryl oxidase 1 (Homo sapiens) (UniProt O00391)
Test: ligand-induced melting shift of human QSOX1 – biophysical, protein thermal shift, single concentration, QSOX1 inhibitor project, confirmation (AID 1347422);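 note: dTm is compound Tm minus mean Tm of DMSO-only wells on that plate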
Conditions: recombinant hQSOX1 thermal shift, Sypro Orange, at 25 µM, stronger effect = higher value

Chain of Sulfhydryl oxidase 1 (Homo sapiens) (O00391 whole entry, looked up): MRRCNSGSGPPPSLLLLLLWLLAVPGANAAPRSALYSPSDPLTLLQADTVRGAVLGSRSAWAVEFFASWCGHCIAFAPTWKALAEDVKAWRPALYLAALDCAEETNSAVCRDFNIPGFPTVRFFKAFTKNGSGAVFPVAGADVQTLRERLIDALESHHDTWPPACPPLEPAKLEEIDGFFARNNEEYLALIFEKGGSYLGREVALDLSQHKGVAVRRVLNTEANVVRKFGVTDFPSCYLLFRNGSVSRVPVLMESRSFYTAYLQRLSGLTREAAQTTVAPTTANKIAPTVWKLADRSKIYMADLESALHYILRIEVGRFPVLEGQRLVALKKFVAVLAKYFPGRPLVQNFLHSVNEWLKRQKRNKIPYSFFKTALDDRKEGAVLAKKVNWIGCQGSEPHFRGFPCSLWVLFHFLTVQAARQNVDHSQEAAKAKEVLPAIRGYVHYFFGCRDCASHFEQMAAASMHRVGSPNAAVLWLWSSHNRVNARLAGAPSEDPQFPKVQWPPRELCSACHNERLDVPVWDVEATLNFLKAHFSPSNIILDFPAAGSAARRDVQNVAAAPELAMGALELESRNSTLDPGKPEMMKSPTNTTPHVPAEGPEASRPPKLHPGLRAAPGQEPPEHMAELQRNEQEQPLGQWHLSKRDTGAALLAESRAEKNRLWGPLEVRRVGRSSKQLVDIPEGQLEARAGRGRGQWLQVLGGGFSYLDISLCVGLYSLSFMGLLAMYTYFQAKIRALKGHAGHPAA

Row | Structure (SMILES) | thermal shift dTm
1 | CCCOC(=O)c1c(NC(=O)C2CC=CCC2C(=O)O)sc(C)c1-c1ccc(F)cc1 (centres undefined) | 0.77 °C
2 | CCOc1ccc(C(=O)Nc2cccc(-c3csc(C)n3)c2)cc1 | -0.65 °C (inactive)
3 | COc1ccc(C)cc1NC(=O)Nc1ccc(OC(F)F)c(Cl)c1 | -0.79 °C (inactive)
4 | O=C1OC(c2ccccc2)OC(=O)C1=Cc1ccc(-c2cccc(C(F)(F)F)c2)o1 (centres undefined) | 1.07 °C (active)
5 | NC(=O)c1cn(-c2ccccc2)nc1-c1ccc(-c2ccccc2)cc1 | 0.07 °C
6 | N#Cc1cccc(NC(=O)c2cc3ccccc3o2)c1 | 0.32 °C
7 | CC(=O)c1sc(Nc2ccc(Oc3ccccc3)cc2)nc1C | 0.15 °C
8 | OCc1ccc(OCc2ccc(F)cc2)c(Br)c1 | 0.58 °C
9 | Cc1[nH]nc(-c2ccc(O)c(O)c2O)c1Oc1ccc(F)cc1 | -5.32 °C (inactive)
10 | Cc1ccc(NC(=O)Nc2ccc(Br)cc2)nc1 | 0.28 °C
11 | Cc1ccc2sc(-c3ccc(NC(=O)CCc4ccccc4)cc3)nc2c1 | 0.4 °C
12 | O=C(Nc1cccc(-c2nc3ccccc3[nH]2)c1)C1CCCO1 (centres undefined) | 0.02 °C
13 | Cc1ccc(CN2CCC(C(=O)Nc3cccc(-c4ccn[nH]4)c3)CC2)o1 | 0.19 °C
14 | CCc1ccc(NC(=O)COc2ccccc2F)cc1 | 0.24 °C
15 | O=c1nc2n(c3cc(Cl)ccc13)CC(O)=C2c1ccccc1 | 1.08 °C (active)
16 | COc1cccc(NC(=O)Nc2cc(C)ccc2F)c1 | 0 °C
17 | C/C=C/c1c(F)c(F)c(Oc2cccc(NC(C)=O)c2)c(F)c1F | 0.63 °C
18 | COc1cccc(NC(=O)Nc2ccc(Cc3ccncc3)cc2)c1 | 0.38 °C
19 | CCOC(=O)c1sc(NC(=O)CSc2nc(SC)ns2)nc1C | 0.19 °C
20 | O=C(Nc1cccc(-c2ccco2)c1)C1CCN(C(=O)CCc2ccco2)CC1 | 1.03 °C (active)
21 | FC(F)(F)c1ccc(Cl)c(Nc2nnc(-c3ccncc3)s2)c1 | 0.77 °C
22 | CCCc1cc(=O)[nH]c(SCC(=O)Nc2nc(-c3ccccc3)cs2)n1 | 1.07 °C (active)

Row | Structure (SMILES) | thermal shift dTm
23 | CCc1ccc(NC(=O)Nc2ccc(Br)cn2)cc1 | 0.09 °C
24 | N/C(=N\c1nc(-c2cccs2)cc(C(F)(F)F)n1)Nc1ccc2c(c1)OCCO2 | 0.35 °C
25 | O=C(Nc1ccc2[nH]ncc2c1)c1cccc(F)c1 | 1.63 °C (active)
26 | O=C(Nc1nccs1)c1cccc(NC(=O)c2cc3ccccc3o2)c1 | 1.07 °C (active)
27 | Nc1cccc(/C=C/C(=O)c2ccccc2)c1 | 0.57 °C
28 | C=C(C)COc1ccc(NC(=O)c2cccnc2)cc1 | 0.13 °C
29 | COc1ccc(NC(=O)Nc2ccc(C)cc2C)cc1 | 0.05 °C
30 | CCOc1ccc(NC(=O)c2ccc(-c3csc(C)n3)cc2)cc1 | 0.15 °C
31 | O=C(CCSc1nc2sc3c(c2c(=O)[nH]1)CCCC3)Nc1ccccc1 | 0.02 °C
32 | CSc1cccc(NC(=O)NCc2ccccn2)c1 | 0.18 °C
33 | O=C(CCC(=O)OCc1ccc(Br)cc1)Nc1cc(C(F)(F)F)ccc1Cl | 0.17 °C
34 | Cc1cc(NC(=O)c2ccccn2)ccc1NC(=O)c1cc2ccccc2o1 | 0.19 °C
35 | COc1cccc(NC(=O)Nc2cccc3ccccc23)c1 | 0.01 °C
36 | Cc1cc(Br)cc(C)c1NC(=O)/C=C/c1ccco1 | 0.52 °C
37 | Cc1ccc(O)c(-c2cc(-c3ccccc3)n[nH]2)c1 | 0.01 °C
38 | CCN(CC)C(=O)c1cccc(NC(=O)Nc2ccc(Cl)cc2)c1 | 0.23 °C
39 | Cc1ccc(-c2noc(CNC(=O)c3ccc4ccccc4c3)n2)cc1 | -0.08 °C (inactive)
40 | CC(C)N(Cc1nc(-c2ccc(Cl)cc2)no1)S(=O)(=O)c1ccc(F)cc1 | 0.02 °C
41 | CCc1sc(NC(=O)Cc2ccc(F)cc2)nc1-c1ccccc1 | 0.17 °C
42 | O=C(NCCC1=CCCCC1)Nc1cccc(F)c1 | 0.19 °C
43 | Cc1cccc(C(=O)Nc2cccc(-c3csc(C)n3)c2)c1 | 1.13 °C (active)
44 | Cc1ccc(Nc2nc(-c3sc(C)nc3C)cs2)nc1 | 0.16 °C
